The values that follow come from PubChem BioAssay (EPA / NIEHS).

A word on the AC50: it is the concentration at which the activity in the assay is half-maximal.

Molecules are shown by their SMILES. Inconclusive results are not listed. Activity calls are given as the source filed them. Rule for the calls: active = hit-call score of the fitted dose curve at least 0.9, where 1 is the maximum; inconclusive = response in the unintended direction; inactive = score below 0.9.

Read-out in the experiment: Cytochrome P450 2B6 (Homo sapiens) (UniProt P20813)
In words: CLD_CYP2B6_24hr: CellzDirect (CLD) Gene Expression Assay for xenobiotic metabolism (CYP2B6) at 24 hours (AID 2283686). On the procedure:
CLD_24hr is a cell-based, multiplexed-readout assay that uses hepatocyte, a human liver primary cell, with measurements taken at 24 hours after chemical dosing in a 96-well plate.CLD_CYP2B6_24hr is one of 16 assay component(s) measured or calculated from the CLD_24hr assay. It is designed to make measurements of mRNA induction, a form of inducible reporter, as detected with chemiluminescence signals by Quantitative Nuclease Protection Assay (qNPA) technology.Data from the assay component CLD_CYP2B6_24hr was analyzed at the endpoint, CLD_CYP2B6_24hr, in the positive analysis fitting direction relative to DMSO as the negative control and baseline of activity. Using a type of inducible reporter, gain-of-signal activity can be used to understand changes in the reporter gene as they relate to the gene CYP2B6. Furthermore, this assay endpoint can be referred to as a primary readout. To generalize the intended target to other relatable targets, this assay endpoint is annotated to the cyp intended target family, where subfamily is xenobiotic metabolism.
Human hepatocyte cultures were treated daily for two consecutive days with fresh dosing solutions containing appropriate concentrations of the 320 ToxCast chemicals (chemical identities were blinded to CellzDirect and other ToxCast collaborators), vehicle control (0.2% DMSO), and positive control inducers as summarized in Table 1. Due to the large number of treatment groups and chemicals examined, the ToxCast chemicals were divided into two groups (spanning two independent cultures of hepatocytes from separate donor preparations (Hu778: ToxCast plates 1 and 2; Hu776: ToxCast plates 3 and 4). Each preparation of human hepatocyte cultures was treated with respective vehicle control, medium only control, set of six positive controls/reference chemicals for the five hepatic receptor pathways, and a subset of eight of the ToxCast chemicals (indoxacarb, pyrithiobac-sodium, norflurazon, cyhalofop-butyl, methomyl, thiram, acetochlor, and propiconazole). These replicate data, coupled with internal replicates designed within the blinded ToxCast chemical library, provided additional data to evaluate interindividual differences between hepatocyte preparations and their potential impact on chemical profiles.Cell morphology and integrity were evaluated using phase-contrast microscopy as an indicator of hepatocyte cell health (Tyson & Green, 1987). Cultures for each treatment group (i.e., media, vehicle [0.2% DMSO], positive control inducers [multiple concentrations], and the ToxCast chemicals [multiple concentrations]) were observed and cell morphology was assessed relative to vehicle control cultures at each harvest time point (0, 6, 24, or 48 h). […] Images were evaluated at the conclusion of the study to assess changes in cell integrity and account for the effects of chemical exposure on uncharacteristic changes in concentration-dependent gene expression profiles. The results from these determinations of apparent cytotoxicity were annotated (yes/no) alongside the corresponding qNPA data for reference.At the conclusion of each treatment period, hepatocyte cultures (96-well) were washed with 1 volume of HBSS, lysed by addition of 25 ul ArrayPlate lysis buffer (HTG, Tucson, AZ), and 70 ul/well of Denaturation Oil, denatured by incubation at 95C for 10 min, and frozen at approximately -70C until analysis by nuclease protection assay (qNPA) (Roberts et al., 2007). For qNPA analysis, cell lysates were thawed at 50C for approximately 30 min, qNPA probes were added, and samples were incubated at 95C for 10 min to begin the detection process by denaturing the target RNA, dissociating the duplexes and secondary structure hybridization. At the conclusion of the hybridization period, S1 nuclease reagent was added to each sample to digest all nonprotected nucleotides at 50C for 60-90 min. […]
For `CCCCN(CC)c1c([N+](=O)[O-])cc(C(F)(F)F)cc1[N+](=O)[O-]`, the AC50 is 7.3 µM (active).

Consider `C#CCC1=C(C)C(OC(=O)C2C(C=C(C)C)C2(C)C)CC1=O` (stereo not given), for which the AC50 was 4.23 µM (active). For the compound `COc1ccc(C(=CC(=O)N2CCOCC2)c2ccc(Cl)cc2)cc1OC`, the AC50 was 3.59 µM (active). On the same count and under the same terms, next, `CNC(=O)Oc1cccc2c1OC(C)(C)O2`: 20 µM (active).

Regarding `Cc1nn(-c2cc(NS(C)(=O)=O)c(Cl)cc2Cl)c(=O)n1C(F)F`, the AC50 was 4.18 µM (active). As for `CC(C)N(C(=O)SCC(Cl)=C(Cl)Cl)C(C)C`, the AC50 was 20 µM (active). `CC1(C(=O)Nc2ccc(O)c(Cl)c2Cl)CCCCC1`: the result was inactive. `COP(=O)(OC)OC(Br)C(Cl)(Cl)Br` (stereo not given): the call was inactive. Still for that read-out and setting: next, `CCC(=NOC/C=C/Cl)C1=C(O)CC(C2CCOCC2)CC1=O` (stereo not given): “inactive”. As for `CCOP(=S)(OCC)OC(Cl)C(Cl)(Cl)Cl` (stereo not given), the AC50 was 0.201 µM (active). With `S=C1NCCN1`, the result was inactive. Turning to `CNC(=O)ON=C(C)SC`, the outcome was inactive.

`CCOP(=O)(SC(C)CC)N1CCSC1=O` (stereo not given): the AC50 was 3.26 µM (active). For `CCOP(=O)(OCC)Oc1cc(C)nc(C(C)C)n1`, the AC50 was 20 µM (active). The same measure, in the same setting: next, `CCCCSP(=O)(SCCCC)SCCCC`: 1.9 µM (active). Regarding `CN(C)NC(=O)CCC(=O)O`, the compound was classed as inactive.

As to `CCc1cccc(C)c1N(C(=O)CCl)C(C)COC` (stereo not given), the AC50 is 1.61 µM (active).

Regarding `N#CSCSC#N`, the compound was called inactive. Still for that read-out and setting: next, `Cc1ccn2nc(S(=O)(=O)Nc3c(F)cccc3F)nc2n1`: “inactive”. For `CON=C(C(=O)OC)c1ccccc1CON=C(C)c1cccc(C(F)(F)F)c1`, the AC50 was 20 µM (active). Regarding `CN1COCN(Cc2cnc(Cl)s2)C1=N[N+](=O)[O-]`, the compound was called inactive. As to `CN(C)C(=O)Nc1cccc(C(F)(F)F)c1`, the AC50 is 4.64 µM (active). Same read-out and setting: next, `CSc1nnc(C(C)(C)C)c(=O)n1N`: 20 µM (active); `CCCSP(=O)(OCC)SCCC`: 2.84 µM (active); `CCOP(=O)(NC(C)C)Oc1ccc(SC)c(C)c1` (stereo not given): 6.17 µM (active). Turning to `CCCOc1nn(C(=O)NS(=O)(=O)c2ccccc2C(=O)OC)c(=O)n1C`, the compound was classed as inactive.

As to `CCCSP(=O)(OCC)Oc1ccc(Br)cc1Cl` (stereo not given), the AC50 was 6.22 µM (active). Regarding `CCOP(=S)(OCC)Oc1cc(C)nc(C(C)C)n1`, the AC50 is 0.747 µM (active). On to `CCCCOC(=O)[C@@H](C)Oc1ccc(Oc2ccc(C#N)cc2F)cc1`, for which the compound was called inactive. Turning to `CC[C@H](C)[C@H]1O[C@]2(C=C[C@@H]1C)C[C@@H]1C[C@@H](C/C=C(\C)[C@@H](O[C@H]3C[C@H](OC)[C@@H](O[C@H]4C[C@H](OC)[C@@H](NC)[C@H](C)O4)[C@H](C)O3)[C@@H](C)/C=C/C=C3\CO[C@@H]4[C@H](O)C(C)=C[C@@H](C(=O)O1)[C@]34O)O2`, the result was inactive. `FC(F)C(F)(F)OCC(Cn1cncn1)c1ccc(Cl)cc1Cl` (stereo not given): the AC50 is 0.275 µM (active).

On to `CCc1cccc(CC)c1N(COC)C(=O)CCl`, for which the AC50 is 2.69 µM (active).

In the case of `CCC(CC)Nc1c([N+](=O)[O-])cc(C)c(C)c1[N+](=O)[O-]`, the AC50 was 11.4 µM (active). On the same count and under the same terms, next, `CC(COc1ccc(Oc2ccccc2)cc1)Oc1ccccn1` (stereo not given): 3.97 µM (active). With `CC(C)[C@H](C(=O)O[C@H](C#N)c1cccc(Oc2ccccc2)c1)c1ccc(Cl)cc1`, the result was inactive. Still for that read-out and setting: next, `COP(=O)(NC(C)=O)SC` (stereo not given): “inactive”; `COc1cc(OC)nc(Sc2cccc(Cl)c2C(=O)O)n1`: “inactive”. In the case of `CCNc1nc(Cl)nc(NC(C)(C)C#N)n1`, the AC50 is 3.69 µM (active). As for `O=[N+]([O-])c1cc(C(F)(F)F)c(Cl)c([N+](=O)[O-])c1Nc1ncc(C(F)(F)F)cc1Cl`, the outcome was inactive. Same read-out and setting: next, `O=C(O)c1cc(Oc2ccc(C(F)(F)F)cc2Cl)ccc1[N+](=O)[O-]`: “inactive”.
